# Assay outcomes: PubChem BioAssay, National Center for Advancing Translational Sciences (NCATS)
# Pf growth 48h – P. falciparum growth inhibition at 48 hours (one generation); Potency, µM (top dose mostly 28.7 µM), hits mostly inhibitors; actives 5.9% (n = 310,000); AID 504832; P. falciparum luciferase growth in erythrocytes, 48 h
#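 Luciferase-expressing parasites in RBCs, 2% Hct / 0.1% parasitemia final; RPMI 1640 + 0.5% Albumax; 37 C, 5% CO2, one generation; luminescence read-out, lower signal = inhibition.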
# HCMV antiviral – inhibitors of human cytomegalovirus; activity change, negative = inhibition, % at 57.5 µM; HFF cells, HCMV-luciferase reporter, 72 h; active compounds read low; actives 4.5% (n = 410,000); in the data active means activity change below about -60%; inconclusive means no clear call, values can overlap the other calls; inactive means above about -39%
#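 Cell-based, HFFs, 1000 cells/well, 16 h 37C; cpds in DMSO + HCMV-luc, MOI 1 PFU/cell; 72 h 37C; OneGlo luminescence after 5 min RT; norm. to buffer vs Salinomycin 10uM.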
# Pf growth 96h – P. falciparum growth inhibition at 96 hour, primary screen for plastid delayed-death inhibitors; P. falciparum luciferase reporter growth, 96 h; Potency, µM (doses to about 28.7 µM), usual class: inhibitors; actives 6.9% (n = 320,000); AID 504834
#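 Delayed-death screen, second-generation endpoint: infected erythrocytes, 2% hematocrit, 0.05% parasitemia final; 96 hours at 37 C, 5% CO2; luciferase detection reagent; luminescence decrease equals reduced growth.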
# CHX counter – counter-screen for Shiga toxin inhibitors: cycloheximide protein synthesis inhibition | actives 12% (n = 300,000) | cell reporter, cycloheximide protein synthesis inhibition counterscreen | max response, % | AID 2314; in the data active means max response mostly above about 13%, no sharp cut-off; inactive means mostly below about 14%; further: read at 38.3 µM for the half of the compounds with a filed dose
# Shiga toxin inh – blocks Shiga toxin action in Vero cells | inhibition, % at 38.7 µM | actives 9.2% (n = 290,000) | Vero cells, Shiga toxin protein synthesis inhibition reporter | AID 2315; in the data active means inhibition mostly above about 28%, no sharp cut-off; inactive means mostly below about 43%
# A number is an active result; i = inactive; ? = inconclusive; nt = no result given; [ ] = remark or other dose. A selection: hits, their analogues and other compounds. The true share with any hit is near 20%. Unless noted, the call rests on the fitted dose curve; in most records, active means well fitted inhibition curve with a large enough effect; inconclusive means small, poorly fitted or top-dose-only effect, or another doubt; inactive means no such curve, though single readings can be large or run the other way.
SMILES,Pf growth 48h,HCMV antiviral,Pf growth 96h,CHX counter,Shiga toxin inh
CCN(CC(=O)Nc1ccc(OC)cc1)C(=O)COc1cccc2c1OC(C)(C)C2,?,i,?,nt,nt
NC1=NC2(CCCC2)n2c(nc3ccccc32)N1,i[5.75 µM],i,i,i,i
C#CC(C)(CC)NC(=O)Cn1nnc(-c2ccc(OCc3ccccc3Cl)cc2)n1 (centres undefined),nt,i,nt,nt,nt
Cc1cccc2cc3c(N)c(C(=O)Nc4ccc(N5CCOCC5)cc4)sc3nc12,?,i,?,i,i
CC(=O)Nc1cc(NC(C)=O)c(N=Nc2ccccc2)cc1C,i,i,i,i,i
Cc1cccc(NC(=O)c2ccc([N+](=O)[O-])cc2Cl)n1,i,i,?,i,i
CCOC(=O)CSC1=C(C#N)C(c2ccc(Cl)cc2)CC(=O)N1 (centres undefined),nt,i,i,i,i
Cc1cccc(OCC(=O)O/N=C(\N)c2ccccn2)c1C,i,i,i,28.1,64.8
CN(C)S(=O)(=O)c1ccc(NC(=O)CNc2cc(S(=O)(=O)N3CCCC3)ccc2OCC(F)(F)F)cc1,?,?,13.1µM,i,i
Cc1c(NC(=O)c2ccc(-c3ccccc3)cc2)cccc1C(=O)O,i,i,i,35,66
CC(C)CCN1C(Nc2ccccc2)=NC[C@@H]1CC(C)C,i,i,i,i,i
Cn1c(=O)c2ncn(CC(=O)Nc3cc(C(F)(F)F)ccc3N3CCOCC3)c2n(C)c1=O,?,i,?,i,i
COCCCNc1oc(COc2ccc(Cl)cc2Cl)nc1C#N,nt,i,13.1µM,i,i
O=C(c1cccs1)N(Cc1nc2sc3c(c2c(=O)[nH]1)CCCC3)C1CCCC1,?,-71,i,i,i
Cc1cccc(C)c1OCC(=O)Nc1nonc1-c1ccc(Br)cc1,nt,i,nt,nt,nt
COC1=Cc2c(ccc3ccc(=O)oc23)OC1(C)C,7.4µM,i,nt,i,i
CC(=O)NCCc1nc2cc(NC(=O)c3ccccc3C)ccc2n1C,i,i,?,i,i
C=CCNC(=O)c1onc(CSc2ccc(F)cc2)c1C(=O)NCCOC,i,i,i,i,i
Cc1ccc(S(=O)(=O)NCCC(=O)NCCc2ccccc2)cc1,nt,i,nt,nt,nt
CC(C)(C)c1ccc(OCCC(=O)Nc2cccc(S(=O)(=O)N3CCCC3)c2)cc1,10µM,i,?,nt,nt
CCN(C(=O)CSc1nnc(SC)s1)c1c(N)n(Cc2ccccc2)c(=O)[nH]c1=O,i,i,i,nt,nt
O=C(N/N=C/c1ccc(F)cc1)c1cc(-c2ccc3c(c2)OCO3)n[nH]1,i,i,i,i,i
CCN(CC)CC(C(=O)N(CC)CC)P(=O)(c1ccccc1)c1ccccc1 (centres undefined),nt,i,?,i,i
Cc1c(C)c2ccc(OC(C)C(=O)NC3CC(C)(C)NC(C)(C)C3)cc2oc1=O (centres undefined),?,i,i,i,i
O=C(/C=C/c1cccc([N+](=O)[O-])c1)Nc1cccc(NC(=O)c2cccs2)c1,i,i,4.15µM,i,i
SMILES,Pf growth 48h,HCMV antiviral,Pf growth 96h,CHX counter,Shiga toxin inh
COc1ccc(Cn2c(CCC(=O)NCc3ccc(Cl)cc3)nc3cccnc32)cc1,nt,i,nt,nt,nt
CC(=O)c1cccc(NC(=O)N2CCCC2C(=O)NC2CCCCC2)c1 (centres undefined),i,i,?,i,i
O=C(OCc1nnc(-c2ccccc2)o1)c1cc2ccccc2cc1O,?,i,i,i,i
Cc1csc2ncnc(N3CCN(C(=S)Nc4ccc(C(F)(F)F)cc4)CC3)c12,i,-71,i,i,i
CCOC(=O)c1oc2nc(CC(C)C)c3c(c2c1N)CCC3,?,i,7.4µM,i,i
COc1cc(Cl)ccc1OCc1cc(C(=O)N(C)CCc2cnn(C)c2)no1,i,i,?,64,115
CN(C)c1ccc(C2CC(c3cccc(NS(C)(=O)=O)c3)=NN2C(=O)c2ccccc2)cc1 (centres undefined),?,i,i,i,i
CCCNC(=O)CS(=O)Cc1nc(-c2ccc(OC)cc2)oc1C (centres undefined),nt,?,14.7µM,i,i
CC(C)Cc1ccc(/C=C/C(=O)N2CCOCC2)cc1,i,i,i,46.2,55.9
CCOc1ccc(NC(=O)c2ccc(NCC(=O)N3CCCCCC3)cc2)cc1,i,i,i,27,i
Oc1ccccc1-c1cc(-c2ccc(F)cc2)n[nH]1,i,i,?,30,nt
c1ccc(C2=NC(c3ccccc3)CC2)cc1 (centres undefined),nt,i,nt,nt,nt
COc1cc(/C=N/Nc2nncn2/N=C/c2ccc(O)c(OC)c2)ccc1O,i,i,i,13,48
CC1SCC(NC(=O)c2ccccc2Cl)CS1 (centres undefined),i,i,i,53,74
CCn1nc(C)c(CCN(C)C(=O)Nc2cc(Cl)ccc2C)c1C,nt,i,nt,nt,nt
CC1(C)C=Cc2c(c3c(c4c(=O)c(-c5ccc(O)cc5)coc24)OC(C)(C)CC3)O1,?,i,9.28µM,i,i
COc1nc(-c2ccc(C)cc2)ccc1-c1noc(-c2ccco2)n1,i,i,i,28,70
O=C(Cc1ccc(NC2=NC3CS(=O)(=O)CC3S2)cc1)N1CCN(c2ccc(F)cc2)CC1 (centres undefined),i,i,11.7µM,i,i
CCCC(=O)Nc1nc(-c2ccc3c(c2)CCN3S(C)(=O)=O)cs1,i,i,i,i,i
COc1ccc(C(=O)NC2=NCCS2)cc1,i,i,i,73,68
COc1cc(/C=C(\C#N)c2nn(CCO)c(N)c2C#N)cc(OC)c1OC,7.4µM,i,i,i,i
C/C(=N\NC(=S)NC(C)C)c1ccc(Cl)s1,i,i,?,i,i
C/C=C/n1ccnc1CC(O)(c1ccccc1)c1ccc(C)cc1 (centres undefined),nt,i,nt,nt,nt
CC1(C)CC(N2CCCCC2)=CC(=[N+]2CCCCC2)C1,?,-94.8,?,i,i
CC(C)N=C(NS(=O)(=O)c1ccccc1)C(Cl)(Cl)Cl,?,-98,?,19,38
SMILES,Pf growth 48h,HCMV antiviral,Pf growth 96h,CHX counter,Shiga toxin inh
C(=N\Nc1nncc2ccccc12)/c1ccccc1,i,i,i,50.4,73.4
COc1ccc([C@@H]2[C@@H]3C(=O)N(C(C)(C)C)C(=O)[C@@H]3[C@]3(CC(C)C)C(=O)N(c4ccccc4)C(=O)N23)cc1,?,i,?,16,i
COc1ccc(NC(=O)CSc2nc(-c3ccco3)cc(C(F)(F)F)n2)c(OC)c1,nt,i,nt,nt,nt
Cc1ccccc1-n1c(=O)cc(NCC2CCCO2)[nH]c1=O (centres undefined),i,i,6.6µM,i,i
CC1(C(=O)NCCc2ccccc2)Cc2c(-c3cccc(C(F)(F)F)c3)ccnc2O1 (centres undefined),nt,-61.9,nt,nt,nt
O=C(NCc1cccnc1)C(=O)Nc1nccs1,i,nt,i,i,i
CCCCn1c(C2CCCCC2)nc2cc3[nH]c(=O)c(C(C)C)nc3cc21,i,i,9.28µM,i,i
CCNc1nc(NCC)n2c(SC(C(=O)Nc3cc(C)ccc3C)c3ccccc3)nnc2n1 (centres undefined),?,i,11.7µM,i,i
